According to PubChem BioAssay (Tox21):
Records with an inconclusive call do not appear. Calls of active or inactive are those of the source. Unless noted, the call rests on the fitted dose curve; in most records, active means well fitted curve in the direction sought with a large enough effect in the repeat runs; inconclusive means weak or mixed curves; inactive means no such curve, though single readings can be large; an effect the other way counts as inactive or inconclusive.

Columns and labels:
[1] = qHTS assay to identify small molecule agonists of the TGF-beta/Smad signaling pathway - cell viability counter screen (AID 1346829); further: top concentration of the series differs between compounds; nearly all actives have a fitted effect of over 45% in size
In short: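 HEK 293T SBE-bla line, 5 hr compound exposure at 37 C, multiplexed CellTiter-Glo viability read by luminescence.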

[2] = qHTS assay to identify small molecule agonists of the TGF-beta/Smad signaling pathway (AID 1346859; active means well fitted activation curve with a large enough effect in the signal ratio in the repeat runs, not every such curve was filed as active; the % refers to the signal ratio; further: series mostly up to about 77 µM)
In short: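 Smad-responsive beta-lactamase reporter cells (HEK 293T) received compounds from DMSO stocks after overnight attachment, were incubated 5 hr, then treated 2 hr with FRET substrate before dual-emission fluorescence measurement (405 nm excitation).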

[3] = Human pregnane X receptor (PXR) small molecule agonists, qHTS cell viability counter screen (AID 1346977); further: nearly all actives have a fitted effect of over 50% in size
In short: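 Measures live-cell protease fluorescence (CellTiter-Fluor) in PXR-Luc HepG2 cells treated 24hr with compounds at 37C. Cells had 5hr to attach before pin transfer of DMSO solutions.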

[4] = Caspase-3/7 induction in HepG2 cells by small molecules, qHTS assay (AID 1346978); further: nearly all actives have a fitted effect of over 15% in size
In short: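 Wild-type HepG2 cells (2,000/well) were settled 5 h at 37 C, 5% CO2, then exposed to compounds in DMSO for 17 h. Caspase-3/7 activity was read by luminescence 30 min after adding Caspase-Glo 3/7 reagent at room temperature.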

[5] = Caspase-3/7 induction in CHO-K1 cells by small molecules, qHTS cell viability counter screen (AID 1346979); further: nearly all actives have a fitted effect of over 35% in size
In short: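 In the same wells as the caspase read, viability of compound-treated wild-type CHO-K1 cells was assessed using CellTiter-Fluor, added after 16hr at 37C and measured by fluorescence following 1hr further incubation.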

[6] = Caspase-3/7 induction in CHO-K1 cells by small molecules, qHTS assay (AID 1346980); further: nearly all actives have a fitted effect of over 15% in size
In short: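 Wild-type cells were seeded at 1,500 per well and settled 5 hr at 37 C, 5% CO2, then exposed to DMSO-dissolved compounds for 17 hr. Caspase-Glo 3/7 reagent was added, and luminescence was read after 30min at room temperature.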

[7] = Caspase-3/7 induction in HepG2 cells by small molecules, qHTS cell viability counter screen (AID 1346981); further: series mostly up to about 92 µM; nearly all actives have a fitted effect of over 30% in size
In short: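 After a 5-hr attachment period at 37 C and 5% CO2, wild-type HepG2 cells received compounds in DMSO. Sixteen hours later CellTiter-Fluor was dispensed and the fluorescent signal quantified after a further hour.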

[8] = biological target: Nuclear receptor subfamily 1 group I member 2 (Homo sapiens) (UniProt O75469); assay: Human pregnane X receptor (PXR) small molecule agonists, qHTS assay (AID 1346982); further: nearly all actives have a fitted effect of over 35% in size
In short: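 Tox21 qHTS; PXR-Luc HepG2; compounds pinned from DMSO; 24 hr, 37 C; ONE-Glo luciferase detection, 30 min room temperature.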

[9] = biological target: Cytochrome P450 2D6 (Homo sapiens) (UniProt P10635); assay: Cytochrome P450 Family 2 Subfamily D Member 6 (CYP2D6) small molecule antagonists: luciferase reporter qHTS assay (AID 1671196); further: series mostly up to about 120 µM; nearly all actives have a fitted effect of over 50% in size
In short: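 Room-temperature luminescent CYP2D6 activity assay: compound preincubated 10 min with enzyme–substrate mix, NADPH-initiated reaction 1 h, detection reagent 20 min before reading.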

[10] = biological target: Cytochrome P450 2C19 (Homo sapiens) (UniProt P33261); assay: Cytochrome P450 Family 2 Subfamily C Member 19 (CYP2C19) small molecule antagonists: luciferase reporter qHTS assay (AID 1671197); further: nearly all actives have a fitted effect of over 65% in size; further: potency means the concentration at half of the fitted maximal effect
In short: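 First, compounds are pinned into enzyme-substrate mix and held 10 min at room temperature. Second, NADPH regeneration solution is added and plates incubate 1 h at 37C. Third, detection reagent is added and luminescence read after 20 min.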

[11] = biological target: Cytochrome P450 2C9 (Homo sapiens) (UniProt P11712); assay: Cytochrome P450 Family 2 Subfamily C Member 9 (CYP2C9) small molecule antagonists: luciferase reporter qHTS assay (AID 1671198); further: nearly all actives have a fitted effect of over 50% in size; further: potency means the concentration at half of the fitted maximal effect
In short: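 CYP2C9 activity was measured with a P450-Glo proluciferin substrate. Enzyme–substrate mix was held with compound for 10 min at room temperature, then NADPH regeneration solution was added for 1 h at 37C. Luciferin product was read as luminescence.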

[12] = biological target: Cytochrome P450 1A2 (Homo sapiens) (UniProt P05177); assay: Cytochrome P450 Family 1 Subfamily A Member 2 (CYP1A2) small molecule antagonists: luciferase reporter qHTS assay (AID 1671199); further: nearly all actives have a fitted effect of over 50% in size; further: potency means the concentration at half of the fitted maximal effect
In short: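 Room-temperature CYP1A2 reaction with proluciferin substrate: compounds added from DMSO, 10 min preincubation, NADPH regeneration for 1 h. Luciferin detection reagent then added; luminescence recorded as RLU.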

[13] = biological target: Cytochrome P450 3A4 (Homo sapiens) (UniProt P08684); assay: Cytochrome P450 Family 3 Subfamily A Member 4 (CYP3A4) small molecule antagonists: luciferase reporter qHTS assay (AID 1671201)
In short: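 Inhibition of CYP3A4 is measured as loss of light: the enzyme converts a proluciferin substrate to luciferin, detected luminescently. Reaction ran 1 h at room temperature with NADPH regeneration after a 10 min compound preincubation.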

[14] = biological target: Thyrotropin-releasing hormone receptor (Homo sapiens) (UniProt P34981); assay: qHTS assay to identify small molecule antagonists of the thyrotropin-releasing hormone receptor (TRHR) signaling pathway (AID 1346877; active means well fitted inhibition curve with a large enough effect in the repeat runs, not every such curve was filed as active; further: series mostly up to about 51 µM)
In short: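 Calcium signal in dye-loaded TRHR/HEK293 cells; compounds added 5 min before TRH (1 nM final); fluorescence monitored 3 min at 1 s steps.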

[15] = biological target: Thyrotropin-releasing hormone receptor (Homo sapiens) (UniProt P34981); assay: qHTS assay to identify small molecule agonists of the thyrotropin-releasing hormone receptor (TRHR) signaling pathway (AID 1346891; calls by dose curve;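 further: HEK293 cells expressing TRHR with calcium dye readout; series mostly up to about 58 µM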)
In short: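 Agonist-mode calcium mobilisation screen: TRHR-transfected HEK293 cells cultured overnight (18 h), dye-loaded for 2 h at 37 °C, exposed to compounds, and monitored by fluorescence for 3 min.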

[16] = biological target: Nuclear receptor subfamily 1 group I member 2 (Rattus norvegicus) (UniProt Q9R1A7); assay: Rat pregnane X receptor (rPXR) activation by small molecules, qHTS assay (AID 1346983); details: rPXR luciferase reporter cells, One-Glo luminescence, 24 h; max activation: hits give high values; further: nearly all actives have a fitted effect of over 20% in size
In short: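 Cell-based rPXR luciferase reporter assay, 2,000 cells per well, rested 5hr at 37 C before compound addition in DMSO, then 24 hr at 37 C. One-Glo reagent was added and luminescence read after 30 min at room temperature.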

[17] = biological target: Nuclear receptor subfamily 1 group I member 2 (Homo sapiens) (UniProt O75469); assay: CYP3A4 induction through human pregnane X receptor (PXR) by small molecules, qHTS assay (AID 1346984); further: nearly all actives have a fitted effect of over 40% in size
In short: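 Cells (DPX-2; HepG2 with PXR element plus CYP3A4-promoter luciferase) settled 5hr, then were treated 24hr at 37C. A 3hr, 3uM-final Luciferin-IPA step preceded luminescence measurement with One-Glo.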

[18] = biological target: Voltage-gated inwardly rectifying potassium channel KCNH2 (Homo sapiens) (UniProt Q12809); assay: Human Ether-a-go-go-Related Gene (hERG) channel small molecule antagonists: fluorescence cell-based qHTS assay (AID 1671200); further: nearly all actives have a fitted effect of over 50% in size; further: potency means the concentration at half of the fitted maximal effect
In short: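 Quantitative HTS in hERG-U2OS cells: thallium entry through the channel reports activity, read as continuous 480/540 nm fluorescence over 2 min after stimulus addition.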
On the % scale 0 is the no-effect control and ±100 the full control effect.

Sequence of Cytochrome P450 3A4 (Homo sapiens) (P08684 whole entry, looked up): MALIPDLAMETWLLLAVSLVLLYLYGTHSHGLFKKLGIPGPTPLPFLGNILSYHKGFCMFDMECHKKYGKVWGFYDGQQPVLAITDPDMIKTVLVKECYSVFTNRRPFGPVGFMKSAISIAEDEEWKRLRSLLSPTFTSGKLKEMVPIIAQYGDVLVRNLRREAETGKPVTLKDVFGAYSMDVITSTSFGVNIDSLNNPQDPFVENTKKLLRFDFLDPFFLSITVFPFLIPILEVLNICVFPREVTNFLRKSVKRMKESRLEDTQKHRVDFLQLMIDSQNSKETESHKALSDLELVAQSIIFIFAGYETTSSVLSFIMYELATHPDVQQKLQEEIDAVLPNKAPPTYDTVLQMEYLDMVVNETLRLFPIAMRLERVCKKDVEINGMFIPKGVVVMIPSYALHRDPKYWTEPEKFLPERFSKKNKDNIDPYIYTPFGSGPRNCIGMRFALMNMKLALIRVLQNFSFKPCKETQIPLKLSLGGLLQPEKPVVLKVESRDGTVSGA
Sequence of Cytochrome P450 2C9 (Homo sapiens) (P11712 whole entry, looked up): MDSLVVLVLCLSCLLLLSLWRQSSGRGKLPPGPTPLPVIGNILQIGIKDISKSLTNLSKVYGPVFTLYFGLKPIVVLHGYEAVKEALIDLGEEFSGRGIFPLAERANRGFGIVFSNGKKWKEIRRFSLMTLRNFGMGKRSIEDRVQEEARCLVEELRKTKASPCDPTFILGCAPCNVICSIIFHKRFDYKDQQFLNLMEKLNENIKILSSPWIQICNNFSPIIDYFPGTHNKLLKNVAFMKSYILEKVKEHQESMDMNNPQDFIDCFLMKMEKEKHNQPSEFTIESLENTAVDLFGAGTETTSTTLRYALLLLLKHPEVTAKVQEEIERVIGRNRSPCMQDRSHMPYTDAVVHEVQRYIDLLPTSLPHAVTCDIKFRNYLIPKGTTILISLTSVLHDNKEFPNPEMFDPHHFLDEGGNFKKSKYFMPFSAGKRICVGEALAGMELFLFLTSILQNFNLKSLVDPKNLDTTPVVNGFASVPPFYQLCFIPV
Sequence of Voltage-gated inwardly rectifying potassium channel KCNH2 (Homo sapiens) (Q12809 whole entry, looked up): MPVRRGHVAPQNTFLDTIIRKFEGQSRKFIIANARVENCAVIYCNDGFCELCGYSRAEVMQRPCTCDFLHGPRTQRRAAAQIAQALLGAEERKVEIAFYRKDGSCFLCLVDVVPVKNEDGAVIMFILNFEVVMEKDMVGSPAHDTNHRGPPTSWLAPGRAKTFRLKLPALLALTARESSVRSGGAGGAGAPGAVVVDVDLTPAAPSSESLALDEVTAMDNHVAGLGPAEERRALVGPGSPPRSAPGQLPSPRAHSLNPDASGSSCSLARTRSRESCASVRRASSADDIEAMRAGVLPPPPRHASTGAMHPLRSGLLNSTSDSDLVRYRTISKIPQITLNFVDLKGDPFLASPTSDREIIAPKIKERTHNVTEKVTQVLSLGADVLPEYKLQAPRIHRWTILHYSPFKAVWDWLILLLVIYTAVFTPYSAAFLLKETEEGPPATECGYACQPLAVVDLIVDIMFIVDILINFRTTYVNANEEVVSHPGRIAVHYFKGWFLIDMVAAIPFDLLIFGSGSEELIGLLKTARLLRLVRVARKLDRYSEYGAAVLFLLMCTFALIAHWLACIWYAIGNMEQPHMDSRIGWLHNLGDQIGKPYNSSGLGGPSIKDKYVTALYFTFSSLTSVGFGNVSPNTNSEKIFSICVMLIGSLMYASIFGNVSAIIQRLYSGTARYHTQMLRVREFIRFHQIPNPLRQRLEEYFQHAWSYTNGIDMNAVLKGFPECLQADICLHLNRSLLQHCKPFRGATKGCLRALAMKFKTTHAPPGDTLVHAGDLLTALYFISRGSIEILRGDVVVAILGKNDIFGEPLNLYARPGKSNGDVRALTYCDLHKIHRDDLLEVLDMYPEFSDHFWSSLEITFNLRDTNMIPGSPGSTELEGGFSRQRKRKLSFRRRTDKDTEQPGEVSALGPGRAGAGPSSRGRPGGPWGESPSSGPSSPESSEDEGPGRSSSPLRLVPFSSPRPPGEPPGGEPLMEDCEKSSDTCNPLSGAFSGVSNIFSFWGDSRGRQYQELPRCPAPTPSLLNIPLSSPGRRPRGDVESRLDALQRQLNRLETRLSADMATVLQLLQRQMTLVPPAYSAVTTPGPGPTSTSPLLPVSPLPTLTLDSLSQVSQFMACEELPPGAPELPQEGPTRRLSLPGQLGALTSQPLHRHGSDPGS
Sequence of Cytochrome P450 1A2 (Homo sapiens) (P05177 whole entry, looked up): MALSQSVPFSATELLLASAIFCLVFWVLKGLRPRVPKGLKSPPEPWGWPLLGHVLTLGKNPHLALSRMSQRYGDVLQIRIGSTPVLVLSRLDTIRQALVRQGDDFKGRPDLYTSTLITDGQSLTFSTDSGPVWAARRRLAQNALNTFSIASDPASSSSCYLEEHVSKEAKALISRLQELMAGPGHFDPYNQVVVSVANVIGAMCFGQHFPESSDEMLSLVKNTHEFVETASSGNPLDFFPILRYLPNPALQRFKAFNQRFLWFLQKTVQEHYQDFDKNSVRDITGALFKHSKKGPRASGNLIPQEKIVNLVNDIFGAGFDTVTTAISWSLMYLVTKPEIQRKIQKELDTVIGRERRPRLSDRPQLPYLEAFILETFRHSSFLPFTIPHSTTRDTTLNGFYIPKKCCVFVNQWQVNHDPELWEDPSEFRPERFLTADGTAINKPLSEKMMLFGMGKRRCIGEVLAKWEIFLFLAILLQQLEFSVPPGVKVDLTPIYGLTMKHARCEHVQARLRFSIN
Sequence of Cytochrome P450 2D6 (Homo sapiens) (P10635 whole entry, looked up): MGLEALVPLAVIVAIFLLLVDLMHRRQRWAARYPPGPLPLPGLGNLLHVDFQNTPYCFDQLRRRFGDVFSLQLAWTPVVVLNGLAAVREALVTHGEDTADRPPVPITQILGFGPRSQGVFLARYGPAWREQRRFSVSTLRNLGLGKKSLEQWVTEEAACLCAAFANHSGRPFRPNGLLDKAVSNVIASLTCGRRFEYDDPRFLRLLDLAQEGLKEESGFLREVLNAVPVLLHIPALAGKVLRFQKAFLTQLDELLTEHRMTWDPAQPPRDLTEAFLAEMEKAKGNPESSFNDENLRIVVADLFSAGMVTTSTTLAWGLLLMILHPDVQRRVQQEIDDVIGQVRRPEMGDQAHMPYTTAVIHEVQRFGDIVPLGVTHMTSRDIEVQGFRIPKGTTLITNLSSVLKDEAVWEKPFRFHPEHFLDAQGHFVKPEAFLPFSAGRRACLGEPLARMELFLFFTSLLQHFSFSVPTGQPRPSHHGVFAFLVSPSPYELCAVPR
Sequence of Cytochrome P450 2C19 (Homo sapiens) (P33261 whole entry, looked up): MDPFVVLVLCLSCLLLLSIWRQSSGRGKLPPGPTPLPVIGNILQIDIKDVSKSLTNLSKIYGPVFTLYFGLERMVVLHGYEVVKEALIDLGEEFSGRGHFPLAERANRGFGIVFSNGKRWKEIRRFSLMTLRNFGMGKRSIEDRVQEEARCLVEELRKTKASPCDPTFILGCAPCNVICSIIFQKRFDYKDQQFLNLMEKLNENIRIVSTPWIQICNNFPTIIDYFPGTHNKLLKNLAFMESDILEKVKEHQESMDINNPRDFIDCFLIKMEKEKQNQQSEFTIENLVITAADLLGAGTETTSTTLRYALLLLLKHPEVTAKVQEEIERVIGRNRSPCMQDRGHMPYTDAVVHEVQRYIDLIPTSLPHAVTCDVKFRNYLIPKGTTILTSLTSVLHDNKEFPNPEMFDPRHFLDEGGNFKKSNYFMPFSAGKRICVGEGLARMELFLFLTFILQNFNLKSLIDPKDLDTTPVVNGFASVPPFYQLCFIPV
Sequence of Thyrotropin-releasing hormone receptor (Homo sapiens) (P34981 whole entry, looked up): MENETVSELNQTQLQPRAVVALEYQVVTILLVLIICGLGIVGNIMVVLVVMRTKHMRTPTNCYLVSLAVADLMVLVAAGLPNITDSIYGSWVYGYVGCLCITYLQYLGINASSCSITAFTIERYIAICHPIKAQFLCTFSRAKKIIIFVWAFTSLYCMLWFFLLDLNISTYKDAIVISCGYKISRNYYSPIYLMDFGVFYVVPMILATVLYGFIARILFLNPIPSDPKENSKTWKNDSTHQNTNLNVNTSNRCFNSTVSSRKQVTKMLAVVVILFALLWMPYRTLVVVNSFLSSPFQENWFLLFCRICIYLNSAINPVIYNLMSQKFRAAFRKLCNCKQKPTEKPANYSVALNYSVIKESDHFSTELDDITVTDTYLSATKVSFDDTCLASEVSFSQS
Sequence of Nuclear receptor subfamily 1 group I member 2 (Homo sapiens) (O75469 whole entry, looked up): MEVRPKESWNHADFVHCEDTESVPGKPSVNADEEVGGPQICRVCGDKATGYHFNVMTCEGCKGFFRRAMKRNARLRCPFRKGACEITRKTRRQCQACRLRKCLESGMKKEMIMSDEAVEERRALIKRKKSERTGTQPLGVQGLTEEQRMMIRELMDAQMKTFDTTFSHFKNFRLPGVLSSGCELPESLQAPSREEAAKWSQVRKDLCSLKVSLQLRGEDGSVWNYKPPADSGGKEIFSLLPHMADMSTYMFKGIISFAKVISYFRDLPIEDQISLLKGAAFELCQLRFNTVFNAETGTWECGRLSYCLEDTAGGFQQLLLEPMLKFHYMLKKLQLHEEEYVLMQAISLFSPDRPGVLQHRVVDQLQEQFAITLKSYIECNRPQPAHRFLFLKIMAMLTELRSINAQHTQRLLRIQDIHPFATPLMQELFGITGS
Sequence of Nuclear receptor subfamily 1 group I member 2 (Rattus norvegicus) (Q9R1A7 whole entry, looked up): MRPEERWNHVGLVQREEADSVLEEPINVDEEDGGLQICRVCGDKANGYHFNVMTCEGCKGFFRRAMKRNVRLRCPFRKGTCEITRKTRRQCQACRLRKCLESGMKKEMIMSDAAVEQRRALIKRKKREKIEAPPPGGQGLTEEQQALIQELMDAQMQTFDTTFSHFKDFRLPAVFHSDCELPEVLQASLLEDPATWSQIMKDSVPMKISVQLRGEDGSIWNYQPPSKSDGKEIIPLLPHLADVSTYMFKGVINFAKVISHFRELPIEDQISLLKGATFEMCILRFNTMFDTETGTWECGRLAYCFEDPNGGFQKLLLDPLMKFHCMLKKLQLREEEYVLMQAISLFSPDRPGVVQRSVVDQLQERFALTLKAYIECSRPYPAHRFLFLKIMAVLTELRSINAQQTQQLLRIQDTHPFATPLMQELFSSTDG

CCCCOC(=O)C(C)OC(=O)CCC (stereo not given)
inactive: outcome [1] | outcome [2] | Potency [3] | outcome [4] | Potency [5] | outcome [6] | Potency [7] | Potency [8] | Potency [9] | Potency [10] | Potency [11] | Potency [12] | Potency [13]

CCCCOC(=O)C(=O)OCCCC
inactive: outcome [1] | outcome [2] | outcome [14] | outcome [15] | outcome [6] | Potency [7] | Potency [8] | Potency [9] | Potency [10] | Potency [11] | Potency [12] | Potency [13]

COC(=O)CCC(=O)O
inactive: outcome [1] | outcome [2] | Potency [3] | outcome [4] | Potency [5] | outcome [6] | Potency [7] | Potency [8] | Potency [9] | Potency [10] | Potency [11] | Potency [12]

NCCc1ccn[nH]1
inactive: outcome [1] | outcome [2] | Potency [3] | outcome [4] | Potency [5] | outcome [6] | Potency [7] | Potency [8] | max activation [16] -4.71% | Potency [9] | Potency [11] | Potency [12] | Potency [13]

O=c1cc(O)c(Cl)c[nH]1
inactive: outcome [1] | outcome [2] | Potency [3] | outcome [4] | Potency [5] | outcome [6] | Potency [7] | Potency [8] | max activation [16] -3.03% | outcome [17] | Potency [9] | Potency [10] | Potency [11] | Potency [12] | Potency [18] | Potency [13]

O=S1(=O)CCCC1
inactive: outcome [1] | outcome [2] | outcome [14] | outcome [15] | Potency [5] | outcome [6] | Potency [7] | Potency [8] | Potency [9] | Potency [11] | Potency [18] | Potency [13]
active: Potency [12] 40.2 µM

C=CCOc1cc(Cl)ccc1C(=O)NCCN(CC)CC
active: Potency [10] 6.92 µM | Potency [12] 2.57 µM | Potency [18] 9.52 µM
inactive: outcome [1] | outcome [2] | outcome [14] | outcome [15] | outcome [6] | Potency [7] | Potency [8] | Potency [11]

C[C@H](CCC(=O)O)[C@H]1CC[C@H]2[C@@H]3[C@H](O)C[C@@H]4C[C@H](O)CC[C@]4(C)[C@H]3C[C@H](O)[C@]12C
inactive: outcome [1] | outcome [2] | Potency [3] | outcome [4] | Potency [5] | outcome [6] | Potency [7] | Potency [8] | Potency [9] | Potency [11] | Potency [12] | Potency [18] | Potency [13]

CCCCOC(=O)[C@@H](C)Oc1ccc(Oc2ccc(C(F)(F)F)cn2)cc1
inactive: outcome [1] | outcome [2] | Potency [3] | outcome [4] | Potency [5] | outcome [6] | Potency [7] | Potency [8] | Potency [9]
active: Potency [10] 25.3 µM | Potency [11] 16 µM | Potency [12] 20.1 µM
